# Screening data as filed in PubChem BioAssay.
# HCV inhibitor: qHTS Assay for Inhibitors of Hepatitis C Virus (HCV). Huh7.5.1 HCVcc-Cre infection, luciferase reporter, 44 h. Potency, µM (top dose mostly 41.8 µM), for inactives: at the highest dose activity change, negative = inhibition, most hits filed as inhibitors. 340,000 compounds, 3.4% hits. AID 651820, 2012; further: potency means the concentration at half of the fitted maximal effect; on the % scale 0 is the no-effect control and ±100 the full control effect
#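 Antiviral activity was scored by luciferase reporter output from cells infected with HCVcc-Cre (~0.5 moi) in presence of compound, 44 h infection period, cells seeded 1,000/well 4 h prior.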
# Pf growth 48h: Primary qHTS for delayed death inhibitors of the malarial parasite plastid, 48 hour incubation | P. falciparum luciferase growth in erythrocytes, 48 h | AID 504832, 2011 | 310,000 compounds, 5.9% hits | Potency, µM (series often up to 28.7 µM), for inactives: top-dose activity change, negative = inhibition, actives largely listed as inhibitors; further: potency means the concentration at half of the fitted maximal effect; on the % scale 0 is the no-effect control and ±100 the full control effect
#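 Luciferase-expressing P. falciparum in infected erythrocytes (2% hematocrit, 0.1% parasitemia final) in RPMI 1640/0.5% Albumax were exposed to compound for 48 hours at 37 C, 5% CO2; growth read as luminescence.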
# Shiga inhibitor: A qHTS for Small Molecule Inhibitors of Shiga Toxin; inhibition, % at 38.7 µM; Vero cells, Shiga toxin protein synthesis inhibition reporter; 290,000 compounds, 9.2% hits; in the data active means inhibition mostly above about 28%, no sharp cut-off; inactive means mostly below about 43%; further: 0% is about no effect
# Pf growth 96h: Primary qHTS for delayed death inhibitors of the malarial parasite plastid, 96 hour incubation; P. falciparum luciferase reporter growth, 96 h; AID 504834, 2011; 320,000 compounds, 6.9% hits; Potency, µM (highest dose often 28.7 µM), for the others: top-dose activity change, negative = inhibition, most hits filed as inhibitors; further: potency means the concentration at half of the fitted maximal effect; on the % scale 0 is the no-effect control and ±100 the full control effect
#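 Two-generation exposure (96 h) targets delayed-death phenotype. Reporter parasites carrying integrated firefly luciferase, in red cells at 2% hematocrit and 0.05% parasitemia final, kept at 37 C, 5% CO2; luminescence loss indicates inhibition.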
# HCMV inh: qHTS Assay for inhibitors of the human cytomegalovirus (HCMV). HFF cells, HCMV-luciferase reporter, 72 h; stronger effect = lower value. activity change, negative = inhibition, % at 57.5 µM. 410,000 compounds, 4.5% hits; in the data active means activity change below about -60%; inconclusive means no clear call, values can overlap the other calls; inactive means above about -39%; further: on the % scale 0 is the no-effect control and ±100 the full control effect
#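 Cell-based, HFFs, 1000 cells/well, 16 h 37C; cpds in DMSO + HCMV-luc, MOI 1 PFU/cell; 72 h 37C; OneGlo luminescence after 5 min RT; norm. to buffer vs Salinomycin 10uM.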
# CHX counter: Cycloheximide Counterscreen for Small Molecule Inhibitors of Shiga Toxin; cell reporter, cycloheximide protein synthesis inhibition counterscreen; 300,000 compounds, 12% hits; max response, %; in the data active means max response mostly above about 13%, no sharp cut-off; inactive means mostly below about 14%; further: read at 38.3 µM for the half of the compounds with a filed dose; 0% is about no effect
# Active calls of the source: *; i = inactive; u = inconclusive; x = no result shown; ! = repeats disagree; [ ] = dose if it differs, or a comment. The list is not random: actives were taken first. Their share in the collection is about 21%. Unless noted, the call rests on the fitted dose curve; in most records, active means well fitted inhibition curve with a large enough effect; inconclusive means small, poorly fitted or top-dose-only effect, or another doubt; inactive means no such curve, though single readings can be large or run the other way.
SMILES,HCV inhibitor,Pf growth 48h,Shiga inhibitor,Pf growth 96h,HCMV inh,CHX counter
Cc1ccc(NC(=O)c2oc3ccccc3c2NC(=O)c2ccc3c(c2)OCO3)cc1,-10%,u,33*,15%,-11,12*
COc1ccc(N/C=C(\C(C)=O)c2ccc(OC)c(OC)c2)cc1OC,-15%,u,-22,-41%[5.75 µM],-23,-1
COc1ccccc1NS(=O)(=O)c1ccc(N/N=C(\C)C(C)C)c([N+](=O)[O-])c1,u,8.3µM*,-13,u,-61*,-6
O=C(Cc1ccc(OCc2ccccc2)cc1)NCc1ccc2c(c1)OCO2,x,x,x,x,17,x
COc1ccc(C(=O)CCC(=O)Nc2cccc(C(C)=O)c2)cc1,x,x,x,x,-10,x
C1=Nc2c(Nc3ccccc3)ncnc2Oc2ccccc21,u,29%,13,13µM*,3,-3
Cc1ccc(NC(=S)N(CCCN2CCC(C)CC2)Cc2ccco2)cc1C,u,-7%,-10,5%,-24,-3
CCOC(=O)c1c(C)[nH]c(CCC(=O)NCc2ccc(F)cc2)c1C,x,x,x,x,2,x
CCOc1ccc(NC(=O)Cn2cc(C(=O)C3CC3)c3ccccc32)cc1,4%,19%,21,5.9µM*,-15,-4
CCOC(=O)C1(Cc2cccc(OC)c2)CCN(Cc2cccc(OC)c2OC)CC1,10µM*,u,6,u,u,-2
CCn1cc(C(=O)O)c(=O)c2cc(F)c(N3CCN(S(=O)(=O)c4ccc(NC(C)=O)cc4)CC3)cc21,-4%,6.6µM*,-10,u,-26,-7
C=CCNc1nc(C(=O)OCC)nc2ccccc12,-8%,76%,14,38%,-14,10
Cc1ccc(O)c(NC(=O)c2ccc3c(c2)C(=O)N(Cc2cccnc2)C3=O)c1,19%,1%,10,u,1,3
CCC(C)(C)NC(=O)C(c1cccn1C)N(Cc1ccccc1)C(=O)Cn1nnc2ccccc21 (stereo not drawn),34%,-5%,-8,-23%,-6,-3
CC(C)c1nnc(NC(=O)c2cccs2)s1,u,218%,70*,220%,53,58*
CN(C)CCNc1oc(-c2cccc(Cl)c2)nc1C#N,u,x,-5,20%,38,-3
O=C(NCc1ccco1)c1c(Cl)cccc1Cl,x,x,x,x,-25,x
CC1CN=C(N(C(=S)Nc2ccccc2)c2cccc(C(F)(F)F)c2)S1 (stereo not drawn),10%,24%,33,3%,39,14*
COC(=O)c1ccccc1OCc1cc(=O)oc2ccc(C)cc12,x,x,x,x,10,x
Cc1cccc([C@H](NC(=O)OC(C)(C)C)C(=O)OC(C)(C)C)c1,-5%,-8%,x,u,6,x
COc1ccc(NC(=O)c2ccc(Cl)nc2)cc1S(=O)(=O)N1CCCCC1,11µM*,u,-8,u,-3,-3
CC1CC(C)CN(S(=O)(=O)c2ccc3c(c2)NC(=O)C(C)C(=O)N3)C1 (stereo not drawn),11%,27%,2,-29%,-31,-2
CCOc1ccc(NC(=O)c2cc3c(s2)-c2ccccc2OC3)cc1,x,x,x,x,-27,x
CCC1=Nc2cc(C(=O)NCc3ccco3)ccc2Sc2ccc(Cl)cc21,u,1.5µM*,-3,39%,-67*,3
COc1ccc(OCC(O)Cn2c(Nc3cccc(C)c3)nc3c2c(=O)n(C)c(=O)n3C)cc1 (stereo not drawn),-21%,2.3µM*,-13,3.3µM*,54,-1
SMILES,HCV inhibitor,Pf growth 48h,Shiga inhibitor,Pf growth 96h,HCMV inh,CHX counter
Cc1nc2ccccc2c2nc3ccccc3n12,u,x,11,-3%,36,5
COc1ccc(-n2cc(CN(C)CCO)c(-c3cccc(F)c3)n2)cc1,-2%,u,107*,19%,-15,54*
CN(C)C=Nc1ccc2nc3c(cc2c1)[nH]c1ccccc13,u,u,74*,-72%,10,39*
COc1cccc(C2=CC(=O)C[C@H](c3ccc(F)cc3)C2)c1,14%,2.3µM*,x,u,u,x
Nc1cccc(-c2nc3ccc(C(=O)c4ccccc4)cc3[nH]2)c1,u,94%,61*,-5%,13,33*
O=C(NCC(c1cccnc1)N1CCc2ccccc21)c1ccc(F)c(F)c1 (stereo not drawn),x,x,x,x,-24,x
CCOC(=O)C1=C(CC)Nc2ccccc2N=C1NC(=O)c1cc(C)on1,-3%,46%,x,32%,0,x
Cc1ccc(Cn2c(=N)n(CC(O)COc3ccccc3)c3ccccc32)cc1 (stereo not drawn),u,x,-22,1.7µM*,-35,-6
CC1(C)O[C@@H]2[C@H](O1)[C@@H](CO)O[C@H]2n1cnc2c(N)ncnc21,27%,21%,x,41%,7,x
CO[C@@H](COC(N)=O)C1=C(N2CC2)C(=O)C(C)=C(N2CC2)C1=O,x,0.6µM*,x,0.54µM*,x,x
Cc1cc(NC(=O)CSc2nc(N)c(NC(=O)c3ccccc3F)c(=O)[nH]2)no1,-11%,9%,-6,u,-36,-3
CC1C(=O)N(Cc2cn(CCC3OCCCO3)nn2)CCS(=O)(=O)N1Cc1ccc(-c2ccc(Cl)nc2)cc1 (stereo not drawn),x,x,x,x,-26,x
CCC(C)NC(=S)N(Cc1cc2cc(C)ccc2n2nnnc12)CC(C)(C)NC(C)C (stereo not drawn),8%,u,-6,4%,81,-2
CCn1ncc(/C=N\NC(=O)COc2ccccc2)c1C,4%,14%,67*,9%,48,9
Cc1ccc(C)c(C(C)NC(=S)NC2CCCCC2)c1 (stereo not drawn),u,13µM*,-4,37%,u,-2
COc1ccc(/C=C/C(=O)c2ccccc2O)cc1,-9%,210%,106*,-28%,x,65*
CCOC(=O)CNC(=O)COc1coc(CN2CCN(c3ccc(F)cc3)CC2)cc1=O,-13%,7%,12,u,-31,0
CCOc1cc(/C=N/Nc2nc(-c3cccc(S(=O)(=O)N4CCCC4)c3)cs2)ccc1O,10µM*,9.3µM*,9,10µM*,u,-2
Cc1ccc(NC(=O)CN(C)C(=O)COc2c(Cl)cc(Cl)c3ccc(C)nc23)cc1,-12%,4.1µM*,-13,1.7µM*,-37,-3
O=C(CN1C(=O)COc2ccc(S(=O)(=O)N3CCCC3)cc21)N1CCN(c2ccccc2)CC1,x,x,x,x,-4,x
